KCNQ2 inh = rat KCNQ2 potassium channel inhibitors, primary screen, cell-based, CHO-K1, FluxOR thallium flux, B-score; Potassium voltage-gated channel subfamily KQT member 2 (Rattus norvegicus), O88943; 310,000 compounds, 1.1% hits; AID 2156, 2009; 20 min; stronger effect = lower value; B-score at 10 µM;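 active means fluorescence ratio B-score at most minus 3 library SDs, with starting brightness B-score within 2 library SDs, cut at about -5.5 in these data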
KCNQ2 pot = potentiators of rat KCNQ2 potassium channel; Potassium voltage-gated channel subfamily KQT member 2 (Rattus norvegicus), O88943; B-score at 10 µM; CHO-K1 KCNQ2, FluxOR thallium flux fluorescence; stronger effect = higher value; 310,000 compounds, 0.54% hits; AID 2239, 2010;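 active means fluorescence ratio B-score at least 3 SD of library B-scores, with initial fluorescence B-score within 3 of them, cut at about 5.3 in these data; same plate scores as AID 2156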;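 further: B-score of peak minus minimum over baseline fluorescence ratio after K+ and Tl+ stimulus; positive B-score means potentiation of KCNQ2 with more thallium influx and brighter signal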
Starred values were filed as active, the others as inactive. Only some compounds are listed: those with a hit (about 1.6% of all), similar ones and a draw of the others.

Screening Cc1ccc(C)c(OCc2nc3ccccc3[nH]2)c1 returned KCNQ2 inh inactive.
Cc1ccccc1COn1nnc2ccc(S(=O)(=O)N3CCOCC3)cc21 was read as KCNQ2 inh -6.7* and KCNQ2 pot -6.7.
For CCn1c(CN2CCN(c3ccc(Cl)cc3)CC2)nc2ccccc21 the results were KCNQ2 inh -5.6* and KCNQ2 pot -5.6.
Cc1ccc(S(=O)(=O)N(CC(=O)Nc2ccccc2-c2ccccc2)c2ccc(C)cc2C)cc1 was read as KCNQ2 inh -6* and KCNQ2 pot -6.
For CC(C)(C)OC(=O)N1CCCC1C(=O)NCCc1ccccc1 (configuration not stated) the results were KCNQ2 inh inactive and KCNQ2 pot 0.63.
`CCC(=O)N1CCN(c2cc(N3CCCC3)c(F)cc2[N+](=O)[O-])CC1` gave KCNQ2 inh inactive and KCNQ2 pot 0.05.
COc1ccc2oc(C(=O)OCC(=O)Nc3ccc(NC(C)=O)cc3)c(C)c2c1 was read as KCNQ2 inh inactive.
For CN(Cc1ccccc1)Cc1c(F)cccc1F the results were KCNQ2 inh inactive and KCNQ2 pot 6.6*.
Screening Cc1ccccc1-n1c(-c2csc(C)c2C)n[nH]c1=S returned KCNQ2 inh inactive and KCNQ2 pot 0.92.
Screening O=C(O)c1ccc(NC(=S)NC(=O)c2cccc(COc3ccccc3)c2)cc1 returned KCNQ2 inh inactive.
Screening COc1ccc(C(=O)NC2CC(C)(C)Cc3c2cnn3-c2ccccc2C)c(OC)c1OC (configuration not stated) returned KCNQ2 inh inactive.
`CC12CCC(=O)N1C(C(=O)Nc1ccc(Br)cc1Cl)CS2` (configuration not stated) gave KCNQ2 inh inactive and KCNQ2 pot 0.41.
Screening COc1ccc(C2(c3ccc(O)cc3O)CC(c3ccccc3Cl)NC(=S)N2)cc1 (configuration not stated) returned KCNQ2 inh inactive and KCNQ2 pot 6.1*.
`CCOC(=O)c1cc(-c2ccccc2)nc2ccc(C)cc12` gave KCNQ2 inh inactive.
COc1ccc(C)cc1Nc1n[n+](-c2ccccc2)c(-c2c(Cl)cccc2Cl)s1 was read as KCNQ2 inh -6.5* and KCNQ2 pot -6.5.
For COc1ccccc1C(=O)NCC(c1ccco1)N1CCc2ccccc21 (configuration not stated) the results were KCNQ2 inh -6.3* and KCNQ2 pot -6.3.
For CCOC(=O)C1CCN(c2ccccc2CN2CCN(c3ccccc3OCC)CC2)CC1 the results were KCNQ2 inh -7.2* and KCNQ2 pot -7.2.
Screening CCOC(=O)c1c(NC(NC(C)=O)C(Cl)(Cl)Cl)sc2c1CCCC2 (configuration not stated) returned KCNQ2 inh -6.5* and KCNQ2 pot -6.5.
Cc1ccccc1NC(=O)CSc1nnc(-c2ccoc2C)n1CCc1ccccc1 was read as KCNQ2 inh -5.5* and KCNQ2 pot -5.5.
Screening OCCNc1nc2ccccc2n1-c1ccccc1 returned KCNQ2 inh inactive.
Screening Cc1ccc(OCC(=O)NC(=S)Nc2cccc(NC(=O)c3ccccc3Cl)c2)cc1 returned KCNQ2 inh inactive and KCNQ2 pot 2.
Cc1ccc(C(OCC(O)CN2CCCCC2CO)c2ccccc2)cc1 (configuration not stated) was read as KCNQ2 inh inactive and KCNQ2 pot 0.03.
CCOC(=O)NNC(=O)c1[nH]c2ccc(Br)cc2c1-c1ccccc1 was read as KCNQ2 inh -6.8* and KCNQ2 pot -6.8.
`CCn1c(SCC(=O)c2ccc3c(c2)Cc2ccccc2-3)nnc1-c1ccc(N)cc1` gave KCNQ2 inh inactive and KCNQ2 pot 1.2.
Screening Fc1ccc(-c2cc(C(F)(F)F)nc(-n3cccn3)n2)cc1 returned KCNQ2 inh inactive.
`NNc1nc2c(-c3cccc(C(F)(F)F)c3)nnn2c2ccccc12` gave KCNQ2 inh inactive and KCNQ2 pot 0.02.
Screening COc1ccc(C(=O)NCCSc2ccc(C)cc2)cc1 returned KCNQ2 inh inactive and KCNQ2 pot 0.01.
Screening O=C(/C=C/Nc1ccc(Br)cc1F)c1ccccc1 returned KCNQ2 inh inactive and KCNQ2 pot 0.37.
For CCC(=O)OCCNc1cc(Sc2nc3ccccc3s2)c2nonc2c1[N+](=O)[O-] the results were KCNQ2 inh -7.5* and KCNQ2 pot -7.5.
Screening COc1cc2c(cc1OC)C1=NC(=O)CN1C(SCc1ccc(C)cc1)=N2 returned KCNQ2 inh inactive and KCNQ2 pot 1.3.
O=C(OCc1nnc(-c2ccccc2)o1)c1cn(-c2ccccc2)nc1-c1ccccc1 was read as KCNQ2 inh -6.2* and KCNQ2 pot -6.2.
O=C(NC(Nc1nc2ccc([N+](=O)[O-])cc2s1)(C(F)(F)F)C(F)(F)F)c1ccccc1Cl was read as KCNQ2 inh -10* and KCNQ2 pot -10.
Screening CCN(CC)CCNc1ncnc2c1[nH]c1ccc(OC)cc12 returned KCNQ2 inh inactive and KCNQ2 pot 1.7.
Screening COc1cc(C(=O)NNC(=S)NC(=O)c2ccc(Cl)cc2)cc(OC)c1OC returned KCNQ2 inh inactive and KCNQ2 pot 0.34.
Screening COc1cccc(CN(C)C(=O)c2cc(-c3ccc(F)cc3)nc3ccccc23)c1 returned KCNQ2 inh inactive.
CC1CCCCN1C(=O)c1cc2nc(-c3ccccc3)cc(-c3ccccc3)n2n1 (configuration not stated) was read as KCNQ2 inh -5.7* and KCNQ2 pot -5.7.
`O=C(Nc1ccc2ccccc2c1)C(c1ccccc1)C1CCCC1` (configuration not stated) gave KCNQ2 inh -5.7* and KCNQ2 pot -5.7.
Screening Cc1cccc(/C(N)=N/OC(=O)c2cccc3ccccc23)c1 returned KCNQ2 inh -5.7* and KCNQ2 pot -5.7.
For O=C(c1noc2c1CSc1ccccc1-2)N1CCN(c2ccc(Cl)cc2)CC1 the results were KCNQ2 inh -7* and KCNQ2 pot -7.
For O=C(CSc1nnc(-c2ccc(Cl)cc2)o1)N1CCOCC1 the results were KCNQ2 inh inactive and KCNQ2 pot 0.55.
Screening O=C(CNC(=O)C(c1ccccc1)c1ccccc1)N/N=C/c1ccc(O)cc1O returned KCNQ2 inh inactive and KCNQ2 pot 0.15.
COc1ccccc1N1C(=O)C2C(C(=O)c3ccccc3)=NN(c3ccc(Br)cc3)C2C1=O (configuration not stated) was read as KCNQ2 inh inactive.
Screening O=C(N/C(=C\c1ccc2c(c1)OCO2)C(=O)N1CCOCC1)c1ccccc1Br returned KCNQ2 inh inactive.
O=C(COC(=O)Cc1ccsc1)NC(c1ccccc1)c1ccccc1 was read as KCNQ2 inh inactive and KCNQ2 pot 0.07.
`CCCS(=O)(=O)N1CCCC(c2nc(-c3cccc(OC)c3)no2)C1` (configuration not stated) gave KCNQ2 inh inactive.

Screens from PubChem.
